DAX1 inh-1: NR0B1 (DAX1) inhibition. P51843. HEK293 Gal4-DAX1 luciferase reporter, luminescence. inhibition, % at 6.75 µM. hit rate 0.99% among 340,000;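 active = inhibition above the mean over all tested compounds plus 3 SD, cut at about 4.2% in these data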;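 also: inhibition shows as a rise in luminescence from relieved DAX1 repression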
Target sequence (P51843 207-470 limits assumed): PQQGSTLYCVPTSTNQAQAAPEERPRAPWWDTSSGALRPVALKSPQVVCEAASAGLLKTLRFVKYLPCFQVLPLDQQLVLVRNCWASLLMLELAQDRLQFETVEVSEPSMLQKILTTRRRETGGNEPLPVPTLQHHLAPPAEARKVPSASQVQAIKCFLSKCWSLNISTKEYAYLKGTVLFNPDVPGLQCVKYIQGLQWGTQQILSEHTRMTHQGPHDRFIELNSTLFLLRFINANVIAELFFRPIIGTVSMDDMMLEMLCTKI
hcDAF-12 act: H. contortus DAF-12 activation, primary screen. HEK293 hcDAF-12 lit1-tk-luc reporter, luminescence; 0% DMSO, 100% Δ7-dafachronic acid. activation, % at 6.8 µM. hit rate 1.4% among 370,000. AID 652067;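 active = activation above the mean of all tested compounds plus 3 SD, cut at about 5.5% in these data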
ssDAF12 agonist: S. stercoralis DAF-12 activation, primary screen | AID 652126 | HEK293 ssDAF-12/GRIP1 lit1-tk-luc reporter, luminescence; % of 3 µM dafachronic acid response | hit rate 1% among 370,000 | activation, % at 6.8 µM;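 active = activation above the mean over all tested compounds plus 3 SD, cut at about 0.9% in these data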
DAX1 inh-2: blocks DAX1 repression of SF-1 activated StAR promoter; HEK293T StAR-luciferase reporter, SF-1/DAX-1 repression relief; inhibition, % at 6.8 µM; hit rate 1.1% among 370,000; AID 652010;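 active = inhibition above the mean over all tested compounds plus 3 SD, cut at about 3.6% in these data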;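 also: higher inhibition means more luminescence from relief of DAX-1 repression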
hgDAF12 agonist: activates the H. glycines DAF-12 receptor ligand-binding domain; HEK293 GAL4-hgDAF12 UAS-luciferase reporter, agonist luminescence; normalized to butyrate control; activation, % at 6.8 µM; hit rate 1.8% among 370,000;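 active = activation above a cutoff set at the mean of all screened compounds plus 3 SD, cut at about 10% in these data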
SMARCA2 act: activators of SMARCA2 function; MG213 cells, MMTV-luciferase reporter, dexamethasone, overnight; AID 652017; hit rate 1% among 370,000; activation, % at 9.1 µM; in the data active = activation above about 7.8%
Of the large screens only hits and unclear results are named; the others gave an inactive call. Shown are actives, neighbours in structure and some others; about 4.8% of the full set was active somewhere.

CCN1C(Nc2ccccc2)=NC[C@@H]1CC(C)C	none
CCN(CC)S(=O)(=O)c1ccc(C)c(NC(=O)/C=C/c2cccs2)c1	none
N/C(=N\OC(=O)CSc1ccccc1)c1ccncc1	hcDAF-12 act 5.7
COC(=O)C1=C(C)N(Cc2ccc(C(F)(F)F)cc2)C(=NCc2ccccc2C(F)(F)F)NC1c1ccc(Cl)cc1 (stereo not given)	none (no result: DAX1 inh-1)
CCOC(=O)[C@]12CCCCC/C=C\1N(Cc1ccc(OC)cc1)C(=O)[C@H]2CC(=O)NCC1CCCCC1	none (no result: DAX1 inh-1)
c1csc(C2C3=C(Nc4ncnn42)c2ccccc2OC3)c1 (stereo not given)	ssDAF12 agonist 1.1
CCOc1ccc2nc(NC(=O)CSc3nc(SC)ns3)sc2c1	hcDAF-12 act 6.1
O=C(Nc1ccccc1NC(=O)c1csnn1)c1csnn1	none
COC(=O)Cc1ccc(NC(=S)N2CCCC(CO)C2)cc1 (stereo not given)	hgDAF12 agonist 10.5
Cc1c(C(=O)N2CCN(C)CC2)oc2ccc(Br)cc12	DAX1 inh-1 5.0
O=C(Nc1ccccc1Cl)OC1CC2CC1[C@H]1CCCCN1[C@H]2Cc1ccccc1 (stereo not given in full)	none (no result: DAX1 inh-1)
O=C1CCC[C@H]2C[C@H](NCc3ccc(Cl)cc3)CC[C@]23CCCN13	none (no result: DAX1 inh-1, DAX1 inh-2, SMARCA2 act)
C(=N\Nc1ncnc2nc[nH]c12)/c1cccs1	DAX1 inh-1 5.7
NNC(=O)c1ccc(Oc2cc(Cl)cc(Cl)c2)o1	DAX1 inh-1 4.3
Cc1ccc(-n2c(SCC(=O)Nc3ccccc3-c3ccccc3)nnc2-c2cnccn2)cc1	none (no result: DAX1 inh-1)
C[C@@H]1CNCCN1c1ccc(N2CCS(=O)(=O)CC2)c(C#N)c1	none (no result: DAX1 inh-1)
CCOC1=C2[C@@H](CN(S(=O)(=O)c3ccc(C)cc3)[C@H]2c2cccc3ccccc23)[C@H]2C(=O)N(c3ccccc3)C(=O)[C@H]2C1	none (no result: DAX1 inh-1)
O=C(Nc1ccc(C(O)(C(F)(F)F)C(F)(F)F)cc1)c1ccc(F)cc1F	none (no result: DAX1 inh-1, DAX1 inh-2, SMARCA2 act)
Clc1cccc(/C(Cc2nc3ccccc3[nH]2)=N\Nc2ccccc2)c1	ssDAF12 agonist 1.0
Cc1onc(-c2ccccc2)c1C(=O)NNC(=O)c1ccccc1	ssDAF12 agonist 1.1
CC(=O)OCC(=O)C1(O)CCC2C3CCC4=CC(=O)CCC4(C)C3C(O)CC21C (stereo not given)	DAX1 inh-2 3.7
CCN(CC)C(=O)CSc1ncnc2c(-c3cccs3)nsc12	ssDAF12 agonist 0.9
C[C@H](O)[C@@H]1CN2CCc3ccc(-c4ccc5c(c4)OCO5)cc3[C@@H]2C[C@@H]1N(C)C(=O)c1cccc(Cl)c1	none (no result: DAX1 inh-1)
CCC(CO)Nc1ncnc2c1cnn2-c1ccc(Cl)cc1 (stereo not given)	DAX1 inh-2 4.0
Nc1nc(CSC(=S)N2CCOCC2)nc(Nc2ccccc2)n1	DAX1 inh-1 5.0, hcDAF-12 act 6.1
O=c1c2cc3cccnc3nc2ncn1CCc1c[nH]c2ccccc12	none (no result: DAX1 inh-1)
CCOC(=O)c1[nH]c2ccc(OC)cc2c1NC(=O)c1ccccc1C(=O)O	DAX1 inh-1 4.3
CC1(C)Cc2nc3sc4c(=O)n(CC(N)=O)cnc4c3cc2CO1	none
O=C(Nc1ccc2c(c1)OCCO2)c1cccc(C(=O)Nc2ccc3c(c2)OCCO3)c1	none
CCCCN(C)C(=O)Cn1c(=O)oc2cc(S(=O)(=O)N3CC(C)CC(C)C3)ccc21 (stereo not given)	DAX1 inh-1 5.7
Cc1ccc(NC(=S)c2ccncc2)c(C)c1	none
Cc1cc(=O)nc2c3ccccc3n(C(C)C(=O)NCCN3CCOCC3)n12 (stereo not given)	none
NC(=S)N/N=C1\CC(n2nnnc2-c2ccccc2Cl)C2COC1O2 (stereo not given)	SMARCA2 act 7.8
Clc1ccccc1OCCCn1ccnc1	ssDAF12 agonist 1.4
Cc1ccccc1CNC(=O)Cc1ccccc1[N+](=O)[O-]	none
Cc1noc(C)c1S(=O)(=O)N(C)C[C@@H]1OCc2cnnn2CCCC(=O)N([C@@H](C)CO)C[C@@H]1C	none (no result: DAX1 inh-1)
COc1ccc(CN2C(=O)CCCC2(C)c2nnnn2-c2ccc3c(c2)OCCO3)cc1 (stereo not given)	none (no result: DAX1 inh-1)
COc1ccc(-n2nc3cc(C)c(N)cc3n2)cc1Cl	none
CCc1ccc(N(C(=O)Cn2nnc(-c3ccccc3)n2)C(C(=O)NC2CCCCC2)c2ccccn2)cc1 (stereo not given)	hcDAF-12 act 6.5
CCOc1ccc(/C=C/C(=O)N2CCOCC2)cc1OC	none
c1ccc2c(c1)OCc1nccn1-2	none (no result: DAX1 inh-1)

Assay outcomes: PubChem BioAssay, The Scripps Research Institute Molecular Screening Center
